Source: PubChem (National Center for Advancing Translational Sciences (NCATS))
A selection: hits, their analogues and other compounds. The true share with any hit is near 5.9%.
GLP1R cytotox – cytotoxic in the GLP-1 receptor inverse agonist counter-screen; 410,000 tested, 0.13% active; Potency, µM (doses to about 38.3 µM), for the others: top-dose activity change, negative = inhibition, hits mostly inhibitors; HEK293 cAMP-luciferase reporter cells, luminescence, 24 h; AID 624418;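 also: loss of luciferase light is scored as toxicity; % is scaled to controls: 0 for no effect and ±100 for the full control effect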
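To flag toxic compounds, the library was rerun on cells for 24 hr at 37 deg C and 5% CO2. Viability-linked luminescence was captured 12 min after adding luciferase detection reagent.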
RORgamma inh – ROR gamma (mouse) transcription inhibition; Drosophila S2 Gal4-RORgamma UAS-luciferase reporter, 20 h; 310,000 tested, 5.4% active; AID 2551; Potency, µM (series often up to 53.6 µM), inactives show at the highest dose activity change, negative = inhibition, actives largely listed as inhibitors; also: % is scaled to controls: 0 for no effect and ±100 for the full control effect; nearly all actives have a fitted effect of over 60% in size
Target sequence (P51450 whole entry, looked up, the tested form may be a part): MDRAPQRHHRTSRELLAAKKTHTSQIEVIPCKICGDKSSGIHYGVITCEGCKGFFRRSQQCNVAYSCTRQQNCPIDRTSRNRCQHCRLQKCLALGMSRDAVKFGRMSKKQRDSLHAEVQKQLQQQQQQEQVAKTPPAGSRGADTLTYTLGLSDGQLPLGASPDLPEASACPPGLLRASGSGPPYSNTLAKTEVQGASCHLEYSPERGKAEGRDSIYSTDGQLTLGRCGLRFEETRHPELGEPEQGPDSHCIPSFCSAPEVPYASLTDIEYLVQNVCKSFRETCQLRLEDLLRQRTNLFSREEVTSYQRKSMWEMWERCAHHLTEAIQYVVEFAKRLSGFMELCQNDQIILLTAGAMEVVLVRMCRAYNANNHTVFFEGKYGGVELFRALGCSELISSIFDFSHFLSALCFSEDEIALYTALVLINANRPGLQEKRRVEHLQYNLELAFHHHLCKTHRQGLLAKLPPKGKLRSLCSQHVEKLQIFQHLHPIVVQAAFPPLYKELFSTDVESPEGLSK
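Drosophila Schneider cells stably carrying a metallothionein-driven Gal4 DBD–ROR gamma fusion and a UAS-Photinus luciferase reporter were exposed to compound for 1 hr, then induced with copper sulfate (700 uM final) for 20 hr at ambient temperature before luminescence reading.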
Gal4-VP16 FLuc – inhibits Gal4-VP16 luciferase reporter, ROR gamma counter-screen | Drosophila S2 Gal4-VP16 UAS-luciferase, luminescence, 20 h | Potency, µM (series often up to 53.6 µM), for the others: at the top dose activity, negative = inhibition, usual class: inhibitors | 310,000 tested, 3.5% active;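 also: Gal4-VP16 expression switched on by copper sulfate through the metallothionein promoter; % is scaled to controls: 0 for no effect and ±100 for the full control effect; nearly all actives have a fitted effect of over 50% in size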
GLP-1R agonist – GLP-1 receptor (human) agonism | P43220 | HEK293 GLP-1R CRE-luciferase, luminescence, 4-6 h; cells express a hypersensitive GLP-1R form | Potency, µM (doses to about 45.6 µM), without a hit: at the highest dose activation, usual class: activators | 380,000 tested, 0.007% active; also: % of control where 0% means no effect
GLP1R inv ag – acts as inverse agonist at human GLP-1 receptor. HEK293 GLP-1R CRE-luciferase, luminescence, 24 h; GLP-1R form is constitutively active. Potency, µM (highest dose often 38.3 µM), inactives show at the top dose activity change, negative = inhibition, most hits filed as inhibitors. 410,000 tested, 1.6% active. P43220; also: % is scaled to controls: 0 for no effect and ±100 for the full control effect; nearly all actives have a fitted effect of over 55% in size
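Readout was luciferase luminescence, measured 12 min after detection reagent at room temperature. Beforehand, GLP-1R reporter HEK293 cells had sat 12 h, then received compounds for 24 hr at 37 deg C.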
* = called active by the depositor; ? = inconclusive; · = not tested or not shown; [ ] = dose if it differs, or a comment. Calls follow the shape of the dose curve; as a rule, active = well fitted curve in the direction sought with a large enough effect; inconclusive = small, poorly fitted or top-dose-only effect, or another doubt; inactive = no such curve, though single readings can be large; an effect the other way counts as inactive or inconclusive. Potency is read from the fitted curve at half-maximal effect.

SMILES	GLP1R cytotox	RORgamma inh	Gal4-VP16 FLuc	GLP-1R agonist	GLP1R inv ag
S=C(Nc1ccccc1)N1CCN(c2ccccc2)CC1	1.0%	·	·	8.7%	?
C[C@H]1NC(=O)NC1=O	·	-27.9%[16.9 µM]	4.3%[17 µM]	·	·
Cc1ccc(CNC(=O)CCCn2c(=O)c3ccccc3n(Cc3ccc(Cl)cc3)c2=O)cc1	4.9%	·	·	0.7%	2.2%
O=C(Nc1ccc(Cl)c([N+](=O)[O-])c1)c1ccc(NCCCN2CCOCC2)c([N+](=O)[O-])c1	-3.0%	5.01µM*	?	8.0%	13.6%
Cc1ccc(NC(=O)CCCc2ccccc2)nc1	-0.3%	?	27.5%	11.4%	8.8%
Cc1ccnc(SCC(=O)c2cccc([N+](=O)[O-])c2)n1	-6.9%	-6.7%	-5.6%	1.8%	17.0%
S=C(NC1CCCCC1)N1CCOCCOCCN(C(=S)NC2CCCCC2)CCOCC1	4.2%	11.2µM*	?	9.9%	8.7%
COc1cc(N)c(Cl)cc1C(=O)CCC1CCN(CCNS(C)(=O)=O)CC1	·	-9.0%	3.6%	·	·
Cc1ccc([C@@H]2CC=C(C(=O)O)[C@H](c3ccc(C(C)(C)C)cc3)N2S(=O)(=O)c2ccc(C)cc2)cc1	-16.9%	·	·	-4.1%	?
O=C(c1csnn1)N1CCC2(CC1)CN(c1ccccn1)C2	·	15.0%	-11.8%	·	·
Cc1ccc(Cl)c(Cn2cnc3c(cnn3C(C)(C)C)c2=O)c1F	·	·	·	23.1%	·
CCCc1c(OCC(O)COc2ccc3c(=O)cc(C(=O)O)oc3c2CCC)ccc(C(C)=O)c1O (configuration not stated)	·	27.0%	-15.6%	·	·
COc1ccc(-n2c(SCC#N)nc3ccccc3c2=O)cc1	-4.4%	-10.4%	11.7%	15.5%	-27.4%
COC(=O)c1ccc(N=Nc2c(C)[nH]n(-c3ccccc3)c2=O)cc1	-5.3%	·	·	-2.8%	7.3%
O=C(Nc1nnc(-c2ccccn2)o1)c1cccc(Cl)c1	-8.7%	0.708µM*	1µM*	0.3%	0.6%
Cc1ccc(N=C2C(=S)N(c3ccc(C)cc3)C(=N)N2/N=C/c2ccc(Cl)cc2)cc1	-20.6%	2.51µM*	3.16µM*	3.4%	0.0%
COc1ccc(NC(=O)Cn2c(C)cc3ccccc3c2=O)c(OC)c1	-12.2%	·	·	·	0.8%
O=C(Cn1cncn1)N/N=C/c1ccccc1O	14.5%	8.91µM*	?	6.1%	50.8%
Cn1c(CCCOc2ccc(Cl)cc2Cl)nnc1SCC(=O)Nc1cccc(F)c1	0.1%	-29.8%	?	22.1%	2.1%
O=C1C2Cc3c([nH]c4ccccc34)C(c3ccccc3)N2C(=O)C2Cc3c([nH]c4ccccc34)C(c3ccccc3)N12 (configuration not stated)	·	-4.8%[10 µM]	-11.2%[10 µM]	·	·
O=C(/C=C\c1ccco1)Nc1nc(-c2ccccc2)cs1	2.7%	?	-18.5%	-11.7%	13.1%
Cc1ccccc1OCC(=O)NNC(=S)NC(=O)c1ccco1	-16.9%	12.6µM*	?	-12.6%	?
CCOC(=O)c1ccc(/C=C2/C=C(c3ccccc3)N(c3ccc(Cl)c(C(=O)O)c3)C2=O)cc1	-15.0%	?	-26.0%	-1.2%	10µM*
CCOC(=O)COc1ccc(Br)cc1/C=C/c1[nH]c(=O)[nH]c(=O)c1[N+](=O)[O-]	?	-3.9%	0.7%	-6.3%	10µM*
Cc1ccc(NC(=S)Nc2ccc3nc(-c4ccccn4)c(-c4ccccn4)nc3c2)cc1C	176.3%	14.1µM*	?	6.2%	-5.4%
SMILES	GLP1R cytotox	RORgamma inh	Gal4-VP16 FLuc	GLP-1R agonist	GLP1R inv ag
CC(C)(C)NC(=S)Nc1ccc(Br)cc1	?	2µM*	-84.4%	-8.4%	0.0%
CC(C)c1ccc(NC(=S)NN(c2ccccc2)c2ccccc2)cc1	?	3.16µM*	5.01µM*	-1.3%	5.62µM*
CCCOC(=O)c1cccc(NC(=O)c2c(-c3ccccc3Cl)noc2C)c1	1.4%	·	·	·	8.91µM*
CC(C)(C)c1ccc(-n2ncc3c2CCCC3NC(=O)c2ccco2)cc1 (configuration not stated)	-2.4%	·	·	-2.3%	10µM*
Cc1ccc(S(=O)(=O)c2nc(-c3ccccc3Cl)oc2N2CCN(C)CC2)cc1	-4.0%	·	·	8.3%	10µM*
CCOc1ccc(NC(=O)CCCc2nc(-c3cccc(OC)c3)no2)cc1	-2.0%	·	·	·	-13.0%
Cc1c(-c2ccc(Cl)cc2)oc(=O)c2c(N)n(-c3ccccc3)nc12	?	7.94µM*	?	2.3%	-33.3%
CCOc1ccc(-c2[nH]ncc2-c2ccccc2)c(O)c1	-2.6%	12.6µM*	?	4.7%	10µM*
C=CCc1ccccc1OCC(O)CN1CCN(CCN2C(=O)c3cccc4cccc(c34)C2=O)CC1 (configuration not stated)	-11.4%[1.53 µM]	-96.6%	11.2µM*	-29.0%	?
Cc1cc(C)nc(N/N=C2/CCCC/C2=C\c2ccccc2)n1	?	1.41µM*	10µM*	10.1%	?
CC(=O)NNc1nc(-c2ccc(C)cc2)cs1	-1.6%	-8.6%	27.2%	1.6%	?
COc1cccc(C(=O)NN/C(C)=C/C(=O)C(F)(F)C(F)(F)C(F)(F)F)c1	-9.7%	12.6µM*	12.6µM*	4.9%	?
Oc1ccccc1/C=N/n1c(-c2ccccc2)n[nH]c1=S	13.7%	11.2µM*	-20.5%	1.1%	12.3%
CC1CC(C)CN(C(=S)Nc2ccc(OC(F)F)cc2)C1 (configuration not stated)	11.0%	11.2µM*	?	-15.4%	?
O=C(NNc1ccccc1)c1ccccc1	?	·	·	-6.0%	?
CC(=O)N1C2(C=CC1(C)C(=O)NCc1ccccn1)CCCCC2 (configuration not stated)	·	11.2µM*	?	·	·
CSC(=S)N/N=C/c1ccc(N(C)C)cc1	-21.0%	0.251µM*	2µM*	2.7%	-9.8%
O=C1c2ccccc2C(=O)C1c1ccccn1	-22.1%	?	-19.9%	-0.5%	15.8%
S=C(NCCCc1ccccc1)Nc1ccccc1	?	15.8µM*	3.98µM*	0.7%	?
CC(=O)c1ccc(N2CCN(C(=O)CCc3nnc4n(C)c(=O)c5sccc5n34)CC2)cc1	4.1%	·	·	-2.1%	22.4%
CCc1nc2nc(C)cc(Nc3cc(Cl)ccc3C)n2n1	7.8%	·	·	·	6.7%
CC(=O)Nc1cccc(C(=O)NC2CCCc3c2cnn3-c2ccc(C(C)(C)C)cc2)c1 (configuration not stated)	-2.9%	?	-25.8%	17.3%	?
CN(C)CCCn1cnc2c(c1=N)C(c1ccccc1)c1ccc3ccccc3c1O2 (configuration not stated)	?	17.8µM*	?	-1.7%	?
COc1ccccc1NS(=O)(=O)c1cc([N+](=O)[O-])ccc1N/N=C/c1c[nH]c2ccccc12	-23.5%	-27.7%	?	0.3%	5.01µM*
C=C(C)Cn1c(SCC(=O)Nc2ccccc2C)nc2sc3c(c2c1=O)CCCC3	2.0%	·	·	·	0.8%
